Results taken from the supplement of paper PMC11732987, “Enantioselective OTUD7B fragment discovery through chemoproteomics screening and high-throughput optimisation” (Communications Chemistry, 2025).
Unmarked numbers belong to inactive results.

Columns and labels:
Experiment in all cases: log2 ratio of Biotin-Ahx-Ub-VS probe labelling (fragment/DMSO); higher = less target engagement (more negative = stronger competition), active = hit call of the paper (q ≤ 0.05, log2 ratio ≤ -1)
Details in all cases: compound concentration: 200 uM; treatment time: 3 h
OTUD6B = molecular target: T1, OTUD6B (UniProt Q8N6M0)
T1 sequence (whole entry): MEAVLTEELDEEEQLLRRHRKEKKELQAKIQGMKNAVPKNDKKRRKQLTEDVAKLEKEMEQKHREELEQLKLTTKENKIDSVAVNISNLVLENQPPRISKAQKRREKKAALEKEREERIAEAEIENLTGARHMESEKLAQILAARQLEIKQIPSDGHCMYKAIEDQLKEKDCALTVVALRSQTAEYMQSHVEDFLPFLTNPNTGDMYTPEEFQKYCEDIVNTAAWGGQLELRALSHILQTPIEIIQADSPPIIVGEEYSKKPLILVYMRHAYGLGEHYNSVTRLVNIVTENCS
Method in brief: (§1)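 The table lists average log2 ratios of fragment over vehicle, from an unpaired t-test on global-median-normalised Spectronaut label-free quantities. Proteins with ≥2 unique peptides were used. Samples were HEK293T lysate (495 µg) treated in triplicate with fragment at 200 µM or vehicle for 3 h, then with Biotin-Ahx-Ub-VS (0.5 µM final) for 1 h, with labelled DUBs NeutrAvidin-enriched and run by diaPASEF LC-MS/MS.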

OTUD7B = molecular target: T2, OTUD7B (UniProt Q6GQQ9)
T2 sequence (whole entry): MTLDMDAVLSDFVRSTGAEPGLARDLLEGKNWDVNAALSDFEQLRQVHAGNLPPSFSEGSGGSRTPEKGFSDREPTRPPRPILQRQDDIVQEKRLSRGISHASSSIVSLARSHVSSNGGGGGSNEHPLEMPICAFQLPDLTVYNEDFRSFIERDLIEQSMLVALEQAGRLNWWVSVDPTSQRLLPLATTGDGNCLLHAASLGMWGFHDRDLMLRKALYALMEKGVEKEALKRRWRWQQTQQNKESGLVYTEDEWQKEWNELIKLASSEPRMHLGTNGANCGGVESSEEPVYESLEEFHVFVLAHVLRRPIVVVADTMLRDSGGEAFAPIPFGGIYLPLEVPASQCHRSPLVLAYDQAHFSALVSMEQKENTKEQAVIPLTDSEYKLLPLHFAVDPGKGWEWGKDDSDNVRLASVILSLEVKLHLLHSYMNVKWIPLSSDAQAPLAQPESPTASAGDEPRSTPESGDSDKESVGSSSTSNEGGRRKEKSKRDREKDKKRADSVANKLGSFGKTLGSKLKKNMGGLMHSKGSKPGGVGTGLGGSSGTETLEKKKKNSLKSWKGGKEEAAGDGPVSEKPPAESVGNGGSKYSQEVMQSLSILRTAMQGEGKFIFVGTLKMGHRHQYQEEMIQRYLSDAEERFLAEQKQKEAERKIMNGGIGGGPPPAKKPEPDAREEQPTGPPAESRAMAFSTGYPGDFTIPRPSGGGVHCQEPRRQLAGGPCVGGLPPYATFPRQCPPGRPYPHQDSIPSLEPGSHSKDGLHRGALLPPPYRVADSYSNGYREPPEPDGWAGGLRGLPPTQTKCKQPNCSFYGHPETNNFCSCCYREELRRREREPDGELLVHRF
Method in brief: as §1

PRPF8 = PRPF8 (UniProt Q6P2Q9)
Method in brief: as §1

PSMD7 = molecular target: T3, PSMD7 (UniProt P51665)
T3 sequence (whole entry): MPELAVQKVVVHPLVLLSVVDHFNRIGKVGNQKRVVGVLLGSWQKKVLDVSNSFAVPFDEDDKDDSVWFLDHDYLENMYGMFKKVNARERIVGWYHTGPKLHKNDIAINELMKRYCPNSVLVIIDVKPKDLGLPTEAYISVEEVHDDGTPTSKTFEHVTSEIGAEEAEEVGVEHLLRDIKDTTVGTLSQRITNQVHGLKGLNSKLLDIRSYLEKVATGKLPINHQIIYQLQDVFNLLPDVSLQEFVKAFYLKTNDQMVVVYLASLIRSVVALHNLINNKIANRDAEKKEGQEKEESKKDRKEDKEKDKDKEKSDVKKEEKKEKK
Method in brief: as §1

UCHL1 = UCHL1 (UniProt P09936)
Method in brief: as §1

UCHL3 = molecular target: T4, UCHL3 (UniProt P15374)
T4 sequence (whole entry): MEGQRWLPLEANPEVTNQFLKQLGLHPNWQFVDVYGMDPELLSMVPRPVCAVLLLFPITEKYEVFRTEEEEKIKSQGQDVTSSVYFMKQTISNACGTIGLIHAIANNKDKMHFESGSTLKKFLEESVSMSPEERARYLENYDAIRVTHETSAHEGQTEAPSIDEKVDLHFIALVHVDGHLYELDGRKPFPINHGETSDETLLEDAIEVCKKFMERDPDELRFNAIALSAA
Method in brief: as §1

UCHL5 = molecular target: T5, UCHL5 (UniProt Q9Y5K5)
T5 sequence (whole entry): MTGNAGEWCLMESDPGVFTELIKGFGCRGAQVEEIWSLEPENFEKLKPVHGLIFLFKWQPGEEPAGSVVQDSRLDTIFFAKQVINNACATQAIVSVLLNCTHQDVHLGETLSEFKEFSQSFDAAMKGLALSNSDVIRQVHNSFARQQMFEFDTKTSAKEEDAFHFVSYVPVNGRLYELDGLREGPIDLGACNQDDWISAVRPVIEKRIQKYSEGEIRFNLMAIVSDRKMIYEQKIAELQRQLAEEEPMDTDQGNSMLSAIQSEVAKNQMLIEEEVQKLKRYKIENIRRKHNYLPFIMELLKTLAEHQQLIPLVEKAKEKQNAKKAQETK
Method in brief: as §1

USP10 = USP10 (UniProt Q14694)
Method in brief: as §1

USP15 = molecular target: T6, USP15 (UniProt Q9Y4E8)
T6 sequence (whole entry): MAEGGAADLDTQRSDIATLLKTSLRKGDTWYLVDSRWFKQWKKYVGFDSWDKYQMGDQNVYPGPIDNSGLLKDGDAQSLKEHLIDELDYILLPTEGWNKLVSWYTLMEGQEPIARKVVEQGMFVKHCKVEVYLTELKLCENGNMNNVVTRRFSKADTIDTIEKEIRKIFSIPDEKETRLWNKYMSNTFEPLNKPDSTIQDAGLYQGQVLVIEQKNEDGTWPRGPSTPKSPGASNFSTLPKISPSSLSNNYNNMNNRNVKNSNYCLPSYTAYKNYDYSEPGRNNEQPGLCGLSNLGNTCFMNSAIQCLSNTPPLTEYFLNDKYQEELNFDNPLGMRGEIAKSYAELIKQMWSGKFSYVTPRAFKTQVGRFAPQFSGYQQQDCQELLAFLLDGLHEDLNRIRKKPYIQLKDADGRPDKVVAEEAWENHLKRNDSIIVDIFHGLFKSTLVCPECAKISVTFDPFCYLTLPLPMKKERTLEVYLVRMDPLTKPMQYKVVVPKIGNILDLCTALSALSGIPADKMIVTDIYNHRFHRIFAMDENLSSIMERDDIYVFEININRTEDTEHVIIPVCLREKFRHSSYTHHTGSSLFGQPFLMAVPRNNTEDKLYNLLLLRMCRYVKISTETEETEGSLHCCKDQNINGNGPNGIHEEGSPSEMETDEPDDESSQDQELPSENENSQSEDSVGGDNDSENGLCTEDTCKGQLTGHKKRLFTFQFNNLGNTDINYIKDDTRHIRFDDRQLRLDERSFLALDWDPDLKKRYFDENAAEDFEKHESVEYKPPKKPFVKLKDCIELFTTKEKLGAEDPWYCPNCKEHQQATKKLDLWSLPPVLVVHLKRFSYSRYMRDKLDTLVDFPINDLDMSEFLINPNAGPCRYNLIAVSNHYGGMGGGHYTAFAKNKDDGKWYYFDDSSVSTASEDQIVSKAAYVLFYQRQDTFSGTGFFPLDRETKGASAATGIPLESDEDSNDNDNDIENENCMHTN
Method in brief: as §1

USP16 = USP16 (UniProt Q9Y5T5)
Method in brief: as §1

Sequence of UCHL1 (P09936 whole entry, looked up): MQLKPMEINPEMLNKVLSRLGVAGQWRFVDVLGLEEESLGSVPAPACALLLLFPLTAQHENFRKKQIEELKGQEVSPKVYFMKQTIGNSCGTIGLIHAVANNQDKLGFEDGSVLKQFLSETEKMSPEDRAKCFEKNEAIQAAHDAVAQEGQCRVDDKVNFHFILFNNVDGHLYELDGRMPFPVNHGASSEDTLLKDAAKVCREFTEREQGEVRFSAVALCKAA
Sequence of USP10 (Q14694 whole entry): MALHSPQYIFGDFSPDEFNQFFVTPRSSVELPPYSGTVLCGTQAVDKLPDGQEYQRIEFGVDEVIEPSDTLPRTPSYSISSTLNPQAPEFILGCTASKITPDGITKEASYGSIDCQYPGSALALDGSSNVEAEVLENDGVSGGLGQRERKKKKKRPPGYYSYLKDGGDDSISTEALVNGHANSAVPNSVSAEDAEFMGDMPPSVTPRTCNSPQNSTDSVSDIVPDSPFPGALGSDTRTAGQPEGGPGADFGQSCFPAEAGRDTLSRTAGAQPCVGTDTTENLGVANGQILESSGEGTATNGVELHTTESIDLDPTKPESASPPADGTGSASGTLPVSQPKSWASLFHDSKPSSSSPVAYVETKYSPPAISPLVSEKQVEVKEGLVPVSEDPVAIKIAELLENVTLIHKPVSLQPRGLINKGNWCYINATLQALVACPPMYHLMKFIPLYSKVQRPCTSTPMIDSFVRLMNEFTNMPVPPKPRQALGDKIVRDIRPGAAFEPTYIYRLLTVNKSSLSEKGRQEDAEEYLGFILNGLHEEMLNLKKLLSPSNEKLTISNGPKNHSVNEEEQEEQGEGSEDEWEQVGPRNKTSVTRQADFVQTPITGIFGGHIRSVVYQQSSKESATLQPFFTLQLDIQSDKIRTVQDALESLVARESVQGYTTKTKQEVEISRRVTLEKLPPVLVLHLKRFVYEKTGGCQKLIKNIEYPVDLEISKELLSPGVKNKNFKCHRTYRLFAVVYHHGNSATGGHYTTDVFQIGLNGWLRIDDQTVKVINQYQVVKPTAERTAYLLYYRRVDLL
Sequence of USP16 (Q9Y5T5 whole entry, looked up): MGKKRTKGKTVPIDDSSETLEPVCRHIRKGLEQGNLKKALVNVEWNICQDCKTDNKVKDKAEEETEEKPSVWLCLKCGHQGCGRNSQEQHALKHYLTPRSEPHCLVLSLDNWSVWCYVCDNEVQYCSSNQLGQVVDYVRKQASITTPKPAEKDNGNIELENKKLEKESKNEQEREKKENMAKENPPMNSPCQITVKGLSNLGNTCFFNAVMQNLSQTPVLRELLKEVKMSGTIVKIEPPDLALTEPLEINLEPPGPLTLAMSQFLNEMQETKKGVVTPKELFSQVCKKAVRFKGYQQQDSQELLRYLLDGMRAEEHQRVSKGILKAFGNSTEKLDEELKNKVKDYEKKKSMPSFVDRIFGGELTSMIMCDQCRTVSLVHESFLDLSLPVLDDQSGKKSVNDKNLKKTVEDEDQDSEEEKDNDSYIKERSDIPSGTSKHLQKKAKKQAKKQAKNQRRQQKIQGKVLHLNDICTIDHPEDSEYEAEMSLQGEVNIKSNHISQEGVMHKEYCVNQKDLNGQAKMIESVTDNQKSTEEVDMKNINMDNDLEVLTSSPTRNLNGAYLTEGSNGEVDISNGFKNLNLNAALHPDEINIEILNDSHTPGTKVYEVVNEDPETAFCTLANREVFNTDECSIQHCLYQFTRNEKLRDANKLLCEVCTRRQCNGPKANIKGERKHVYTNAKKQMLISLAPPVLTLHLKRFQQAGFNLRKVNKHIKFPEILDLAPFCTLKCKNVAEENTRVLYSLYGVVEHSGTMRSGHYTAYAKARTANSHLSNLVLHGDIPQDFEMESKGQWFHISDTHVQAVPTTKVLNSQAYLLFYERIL

For `CNC(=O)C1(NC(=O)CCl)CCCCC1`, the “log2 ratio of Biotin-Ahx-Ub-VS probe labelling” value (from here on “log2 ratio”) (OTUD6B) was -0.206, the “log2 ratio” value (OTUD7B) was -0.687 and the “log2 ratio” value (PRPF8) was -0.213. For the same compound, the “log2 ratio” value (PSMD7) was -0.128, the “log2 ratio” value (UCHL1) was -1.81 (active) and the “log2 ratio” value (UCHL3) was 0.248. The “log2 ratio” value (UCHL5) was -0.358, the “log2 ratio” value (USP10) was -0.0869 and the “log2 ratio” value (USP15) was 0.0503. The “log2 ratio” value (USP16) was 0.154.
